RE007 growth inh = qHTS Assay for Inhibitors of the HIV-1 protein Vpr; Potency, µM (series often up to 92.2 µM), for inactives: at the highest dose activity change, negative = less growth, usual class: inhibitors; S. pombe RE007 Vpr strain, BacTiter-Glo ATP luminescence, 24 h; hit rate 0.21% among 360,000; active = well fitted falling curve with a large enough effect; inconclusive = small, poorly fitted or top-dose-only effect; inactive = no such curve, though single readings can be large or run the other way; note: potency is the fitted concentration of half-maximal effect; % is set by controls: 0 for no effect and ±100 for the full control effect; nearly all actives have a fitted effect of over 50% in size
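Fission yeast RE007 carrying one integrated HIV-1 vpr copy, seeded at OD 0.01 in PMG+AL medium with 23 nL pinned compound. Grown 24 h at 30 degrees; viability read by BacTiter-Glo luminescence after 5 min.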
Tb PYK inh = qHTS of Trypanosoma Brucei Inhibitors. Potency, µM (doses to about 76.8 µM), for the others: at the highest dose activity, negative = inhibition, hits mostly inhibitors. TbPYK enzyme, Kinase-Glo Plus ATP luminescence, 45 min. pyruvate kinase (Trypanosoma brucei), Q57TT1. hit rate 0.12% among 410,000; note: potency is the fitted concentration of half-maximal effect; % is set by controls: 0 for no effect and ±100 for the full control effect; nearly all actives have a fitted effect of over 50% in size
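Activity of T. brucei pyruvate kinase was followed by Kinase-Glo Plus luminescence after the enzyme reacted 45 min at room temperature with 130 uM ADP (final) and substrate. Test compounds were added before ADP at multiple concentrations.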
Cycloheximide cs = Cycloheximide Counterscreen for Small Molecule Inhibitors of Shiga Toxin | hit rate 12% among 300,000 | cell reporter, cycloheximide protein synthesis inhibition counterscreen | max response, %; in the data active = max response mostly above about 13%, no sharp cut-off; inactive = mostly below about 14%; note: read at 38.3 µM for the half of the compounds with a filed dose; 0% is about no effect
Shiga inhibitor = A qHTS for Small Molecule Inhibitors of Shiga Toxin; Vero cells, Shiga toxin protein synthesis inhibition reporter; inhibition, % at 38.7 µM; hit rate 9.2% among 290,000; AID 2315, 2010; in the data active = inhibition mostly above about 28%, no sharp cut-off; inactive = mostly below about 43%; note: 0% is about no effect
Giardia FBPA inh = qHTS Assay for Inhibitors of Fructose-1,6-bisphosphate Aldolase from Giardia Lamblia | purified Giardia FBPA | Potency, µM (titrated, usually from 59.6 µM), for inactives: top-dose activity, negative = inhibition, hits mostly inhibitors | hit rate 0.71% among 290,000 | AID 2451, 2010; note: potency is the fitted concentration of half-maximal effect; % is set by controls: 0 for no effect and ±100 for the full control effect; nearly all actives have a fitted effect of over 55% in size
Target sequence (A8B2U2 whole entry, looked up): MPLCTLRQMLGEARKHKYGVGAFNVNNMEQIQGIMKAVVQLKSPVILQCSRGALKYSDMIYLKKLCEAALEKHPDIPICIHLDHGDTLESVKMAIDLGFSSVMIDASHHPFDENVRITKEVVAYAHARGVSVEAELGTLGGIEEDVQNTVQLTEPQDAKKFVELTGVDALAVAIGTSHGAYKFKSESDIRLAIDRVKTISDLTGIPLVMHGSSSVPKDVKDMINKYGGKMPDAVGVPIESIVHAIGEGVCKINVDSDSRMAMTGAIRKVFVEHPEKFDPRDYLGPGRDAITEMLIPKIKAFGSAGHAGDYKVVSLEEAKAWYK
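Giardia FBPA (40 nM reagent) was preincubated 10 min at RT with compound (up to 57.5 uM final), then substrate plus GAPDH/TPI/NAD/arsenate coupling system with diaphorase/resazurin was added; resorufin fluorescence (525/598 nm) was read after 20 min.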
LmPK inh = qHTS Assay for Inhibitors of Leishmania Mexicana Pyruvate Kinase (LmPK). purified LmPK, Kinase-Glo ATP luminescence, 1 h. Potency, µM (top dose mostly 57.5 µM), without a hit: at the highest dose activity change, negative = inhibition, usual class: inhibitors. Q27686. hit rate 0.37% among 290,000. AID 1721, 2009; note: potency is the fitted concentration of half-maximal effect; % is set by controls: 0 for no effect and ±100 for the full control effect
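qHTS format; LmPK 0.1 nM; substrates PEP 0.5 mM and ADP 0.1 mM. One-hour room-temperature incubation, then coupled luciferase luminescence; 0.5 nM enzyme wells mark activation.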
* hit, by the source's call; i = inactive; ? = inconclusive; . = not tested or not shown; [ ] = remark or other dose. The sample as a whole holds a higher share of hits than the screen did. Unless noted, calls come from the whole dose curve; as a rule, active = well fitted curve in the direction sought with a large enough effect; inconclusive = small, poorly fitted or top-dose-only effect, or another doubt; inactive = no such curve, though single readings can be large; an effect the other way counts as inactive or inconclusive.

SMILES | RE007 growth inh | Tb PYK inh | Cycloheximide cs | Shiga inhibitor | Giardia FBPA inh | LmPK inh
CCn1cc(-c2ccccc2)c(C(=O)O)c1-c1ccc(OC)cc1 | -6% | -1% | . | . | . | .
COc1ccc(-c2cc(C(=O)N/N=C/c3cccnc3)c3ccccc3n2)cc1 | -18% | -2% | 27* | 31 | . | 0%
O=C(OCC(=O)c1c[nH]c2ccccc12)c1ccc([N+](=O)[O-])s1 | ? | -7% | 24* | 19 | -16% | 1%
C/C(=N\NC(=O)c1cc(C(C)C)[nH]n1)c1ccncc1 | 13% | -5% | 32 | 49* | 10% | 4%
COc1cc(OC)cc(C(=O)Nc2ccc3nc(N4CCC(C)CC4)cc(C)c3c2)c1 | . | -5% | . | . | . | .
Cc1c(/C=N/NC(=O)c2ccccc2O)c2ccccn2c1C(=O)c1ccc(F)cc1 | 3% | 2% | 15* | 27 | -17% | 1%
CN1[C@@H]2CC[C@H]1CC(OC(=O)[C@@H](O)c1ccccc1)C2 (stereo partly specified) | . | 6% | . | . | 0%[21.7 µM] | .
CCOc1ccc(-n2c(=O)c3c(C)c(C)sc3n(Cc3ccccc3C)c2=O)cc1 | . | 3% | . | . | . | .
O=C(Nc1ccc(F)cc1)C1COc2ccccc2O1 (stereo unspecified) | -27% | 5% | 20* | 39 | -5% | 0%
COc1cccc(/C=N/n2c(C3CCCCC3)n[nH]c2=S)c1OC | 8% | 5.6µM* | -1 | 0 | 9% | 0%
O=C(CSCc1ccc(Cl)cc1Cl)Nc1nccs1 | 0% | 3% | -3 | -15 | -5% | -1%
COc1cccc(CNC(=O)Cn2ncn3nc(-c4cccs4)cc3c2=O)c1 | . | -2% | . | . | . | .
CCOc1ccc(OCC)c(NC(=O)C(NS(=O)(=O)c2cccs2)c2ccccc2)c1 (stereo unspecified) | . | 7% | . | . | . | .
CCc1ccccc1NC(=O)CN1C(=O)c2ccccc2Sc2ncccc21 | . | 2% | . | . | . | .
O=C1NC(=O)/C(=C\c2ccc(Cl)nc2)S1 | -1% | 10% | 34* | 68* | 11% | -7%
COc1ccc(C(=O)CC2(O)C(=O)N(Cc3ccccc3)c3ccc(Br)cc32)cc1 (stereo unspecified) | . | 20% | . | . | . | .
COc1ccc(Cl)cc1NC(=O)CSc1c2c(nc3ccccc13)CCC2 | . | -3% | . | . | . | .
Cc1cccc(NC(=O)[C@H](Cc2ccccc2)NC(=O)[C@@H]2Cc3ccccc3CN2)c1 | 4% | -7% | 15* | 25 | . | 8%
CN(C)c1ccc(NC(=O)Nc2csc3ccccc23)cc1 | -22% | -6% | 44* | 76* | ? | 3%
O=[N+]([O-])c1ccc(/C=N/Nc2ncccc2[N+](=O)[O-])s1 | -21% | -20% | . | . | . | .
Cc1ccccc1C(=O)Nc1ccc2oc(-c3ccc(Cl)c(Cl)c3)nc2c1 | . | -3% | . | . | . | .
Cc1ccccc1OCC(=O)Nc1cccc(C(=O)OCc2cc(=O)n3c(C)csc3n2)c1 | . | -7% | . | . | . | .
O=C(Nc1ccc(Cl)cn1)c1ccc(Oc2ccccc2)cc1 | -3% | -4% | 34* | 32* | 1% | -7%
CC(C)[C@@H]1C(=O)N(S(C)(=O)=O)[C@H]2CCN(C(=O)/C=C\CN3CCCCC3)[C@@H]12 | . | . | . | . | 2% | .
CC(C)NCC(O)COc1ccc(COCCOC(C)C)cc1 (stereo unspecified) | 7%[18.4 µM] | -3% | 11 | 28* | 0% | .
SMILES | RE007 growth inh | Tb PYK inh | Cycloheximide cs | Shiga inhibitor | Giardia FBPA inh | LmPK inh
CC1=CC(=O)Nc2ccccc2S1 | -3% | -2% | . | . | . | .
O=C(NC(=S)N1CCCc2ccccc21)c1ccco1 | 13% | 1% | 33* | 82* | 1% | 5%
COc1ccc(C2C(C#N)=C(N)Nc3nc4ccccc4n32)cc1 (stereo unspecified) | 14% | -7% | 27* | 26* | 1% | -3%
Cc1ccc(OCCCSc2n[nH]c(N)n2)cc1 | 17% | 4% | 15* | 28 | 0% | 4%
COc1cc(OC)c(/C=N/n2c(C3CCCCC3)n[nH]c2=S)c(OC)c1 | 1% | 8.9µM* | 10 | -2 | 1% | ?
CN(c1ccc(C(=O)Nc2ccc(Cl)cn2)cc1)S(=O)(=O)c1ccccc1 | 5% | 2% | 12 | 20 | -27% | -4%
CCN(C(=O)c1cc2c(=O)n3cccc(C)c3nc2s1)C1CCCCC1 | -2% | 6% | 15 | 1 | -3% | 0%
O=C(O)c1cccc(NC(=O)c2cn(-c3ccccc3)nc2-c2cc3ccccc3o2)c1 | -2% | -8% | -2 | -5 | 15% | 2%
CCOc1ccc(NC(=O)c2c(NCc3cccnc3)sc3c2CCC(C)C3)cc1 (stereo unspecified) | . | 14µM* | . | . | . | .
COc1ccc(N(Cc2ccccc2)N=O)cc1 | -7% | -1% | 18* | . | -8% | 5%
COCC(C)NS(=O)(=O)c1ccc(NC(=O)c2ccccn2)cc1 (stereo unspecified) | -13% | 3% | 11* | 31* | 0% | 1%
C=CCNC(=O)N1CCc2nc(-c3ccccc3)c3c(c2C1)CO[C@@H](C)C3 | . | . | . | . | 3%[12.9 µM] | 4%[11.5 µM]
COc1ccc(-n2ncc3c(NCc4ccco4)ncnc32)cc1 | 14% | -3% | 39* | 90* | -15% | 0%
CCCCCN1CC(O)=C(c2nc3ccccc3[nH]2)C1=N | 18% | 5% | 36* | 30 | 3% | -1%
CN(c1ccc(C(=O)NCCSC(C)(C)C)cc1)S(C)(=O)=O | 10% | -2% | 37* | 140* | 0% | 0%
CCc1ccc(-n2nc(C)c3c(C)cc(=O)n(Cc4nc(-c5ccccc5)oc4C)c32)cc1 | . | 1% | . | . | . | .
CCOc1ccc(S(=O)(=O)NC(C)C(=O)NCc2ccccn2)cc1 (stereo unspecified) | -8% | -3% | -1 | -6 | 7% | -3%
Cn1c(-c2cc3ccccc3oc2=O)nc2ccccc21 | 3% | 2% | 40* | 104* | 5% | -14%
N#C/C(=C\c1ccc(OC(=O)c2cccs2)cc1)c1nc2ccccc2[nH]1 | -13% | -1% | 58* | 145* | -4% | 2%
c1ccc2c3c([nH]c2c1)-c1[nH]ncc1CC3 | -20% | -11% | 14 | 53 | -5% | 4%
CCOC(=O)C1(Cc2cccc(Cl)c2)CCCN(C2CCN(C(C)=O)CC2)C1 (stereo unspecified) | 1% | 0% | -1 | 16 | -2% | 3%
CC(C)COC(=O)c1ccc2c(c1O)C(=O)c1ccccc1C2=O | ? | -5% | 34* | 66* | ? | -23%

Source: PubChem BioAssay (National Center for Advancing Translational Sciences (NCATS))
